Our source for the binding signal values is PMC11006913.

Holding throughout (assay): PBM; 200 nM protein, PBS
What all share (details): dsDNA, one strand shown

In assay [1] the target is HOXA7 (Homo sapiens, UniProt P31268 116-202).
The target in assay [2] is ALX1 (Homo sapiens, UniProt Q15699 118-204, L144V).
The target of assay [3] is ALX1 (Homo sapiens, UniProt Q15699 118-204, L144R).
For assay [4], the target named is HOXA7 (Homo sapiens, UniProt P31268 116-202, W177C).
Assay [5] addresses ALX1 (Homo sapiens, UniProt Q15699 118-204).
Assay [6] addresses MSX2 (Homo sapiens, UniProt P35548 130-214, R199I).
Assay [7] deals with MSX2 (Homo sapiens, UniProt P35548 130-214).
For assay [8], the target named is MSX2 (Homo sapiens, UniProt P35548 130-214, F161Y).
In assay [9] the target is PROP1 (Homo sapiens, UniProt O75360 56-141).
Assay [10] addresses PROP1 (Homo sapiens, UniProt O75360 56-141, R99H).
Assay [11] deals with PROP1 (Homo sapiens, UniProt O75360 56-141, F88S).
The target of assay [12] is T1, PAX4 (Homo sapiens, UniProt O43316 9-242, R200K).
T1 sequence: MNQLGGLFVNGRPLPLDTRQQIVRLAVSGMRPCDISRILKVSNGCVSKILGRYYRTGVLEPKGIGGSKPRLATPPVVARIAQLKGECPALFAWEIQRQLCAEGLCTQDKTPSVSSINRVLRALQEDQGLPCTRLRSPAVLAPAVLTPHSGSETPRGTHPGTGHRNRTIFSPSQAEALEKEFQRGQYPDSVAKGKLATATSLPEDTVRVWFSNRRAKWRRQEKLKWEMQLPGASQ

For assay [13], the target named is T2, PAX4 (Homo sapiens, UniProt O43316 9-242).
T2 sequence: T1 sequence with K192R

Assay [14] deals with T3, PAX4 (Homo sapiens, UniProt O43316 9-242, R200Q).
T3 sequence: T1 sequence with K192Q

For assay [15], the target named is T4, PAX4 (Homo sapiens, UniProt O43316 9-242, F177V).
T4 sequence: T1 sequence with F169V, K192R

The target of assay [16] is T5, PAX4 (Homo sapiens, UniProt O43316 9-242, F177Y).
T5 sequence: T1 sequence with F169Y, K192R

For assay [17], the target named is T6, PAX4 (Homo sapiens, UniProt O43316 9-242, R227W).
T6 sequence: T1 sequence with K192R, R219W

Assay [18] addresses HOXD13 (Homo sapiens, UniProt P35453 263-343, T313R).
The target in assay [19] is HOXD13 (Homo sapiens, UniProt P35453 263-343).
Assay [20] addresses HOXD13 (Homo sapiens, UniProt P35453 263-343, T313A).
Assay [21] has as its target HOXC9 (Homo sapiens, UniProt P31274 178-260, R222W).
Assay [22] deals with HOXA2 (Homo sapiens, UniProt O43364 129-215, R185T).
The target in assay [23] is HOXA2 (Homo sapiens, UniProt O43364 129-215, R185K).
Assay [24] has as its target HOXA2 (Homo sapiens, UniProt O43364 129-215, Y150S).
In assay [25] the target is HOXA2 (Homo sapiens, UniProt O43364 129-215).
Assay [26] addresses ALX4 (Homo sapiens, UniProt Q9H161 200-286).
Assay [27] deals with ALX4 (Homo sapiens, UniProt Q9H161 200-286, Q225E).

Positions count from the first letter of the chain named.

Chain of HOXA7 (Homo sapiens, UniProt P31268 116-202, W177C) (P31268 116-202 W177C): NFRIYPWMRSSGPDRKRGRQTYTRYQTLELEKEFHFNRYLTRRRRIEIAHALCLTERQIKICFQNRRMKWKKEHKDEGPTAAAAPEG
Chain of HOXA7 (Homo sapiens, UniProt P31268 116-202) (P31268 116-202): as the sequence (P31268 116-202 W177C) above, with C62W counted along it
Chain of MSX2 (Homo sapiens, UniProt P35548 130-214, R199I) (P35548 130-214 R199I): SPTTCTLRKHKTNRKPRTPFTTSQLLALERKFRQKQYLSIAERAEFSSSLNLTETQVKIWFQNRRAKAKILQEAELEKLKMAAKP
Chain of ALX1 (Homo sapiens, UniProt Q15699 118-204, L144V) (Q15699 118-204 L144V): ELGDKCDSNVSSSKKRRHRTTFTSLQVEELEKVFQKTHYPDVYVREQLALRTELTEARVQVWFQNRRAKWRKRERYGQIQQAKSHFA
Chain of MSX2 (Homo sapiens, UniProt P35548 130-214) (P35548 130-214): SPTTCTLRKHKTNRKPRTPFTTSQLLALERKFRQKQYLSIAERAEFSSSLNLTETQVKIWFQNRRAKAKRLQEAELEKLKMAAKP
Chain of ALX1 (Homo sapiens, UniProt Q15699 118-204, L144R) (Q15699 118-204 L144R): as the sequence (Q15699 118-204 L144V) above, with V27R counted along it
Chain of MSX2 (Homo sapiens, UniProt P35548 130-214, F161Y) (P35548 130-214 F161Y): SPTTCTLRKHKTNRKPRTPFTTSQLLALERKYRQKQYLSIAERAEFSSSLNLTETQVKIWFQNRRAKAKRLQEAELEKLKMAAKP
Chain of ALX1 (Homo sapiens, UniProt Q15699 118-204) (Q15699 118-204): as the sequence (Q15699 118-204 L144V) above, with V27L counted along it
Chain of ALX4 (Homo sapiens, UniProt Q9H161 200-286) (Q9H161 200-286): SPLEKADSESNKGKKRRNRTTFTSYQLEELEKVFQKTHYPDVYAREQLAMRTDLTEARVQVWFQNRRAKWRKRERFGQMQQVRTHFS
Chain of HOXD13 (Homo sapiens, UniProt P35453 263-343) (P35453 263-343): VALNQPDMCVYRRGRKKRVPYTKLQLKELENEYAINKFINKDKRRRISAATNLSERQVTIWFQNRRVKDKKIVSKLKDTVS
Chain of HOXA2 (Homo sapiens, UniProt O43364 129-215, R185T) (O43364 129-215 R185T): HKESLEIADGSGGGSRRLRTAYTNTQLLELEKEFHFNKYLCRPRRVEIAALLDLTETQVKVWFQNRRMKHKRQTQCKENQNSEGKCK
Chain of HOXD13 (Homo sapiens, UniProt P35453 263-343, T313R) (P35453 263-343 T313R): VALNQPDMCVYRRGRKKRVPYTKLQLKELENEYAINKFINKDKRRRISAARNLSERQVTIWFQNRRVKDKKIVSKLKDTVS
Chain of HOXA2 (Homo sapiens, UniProt O43364 129-215, R185K) (O43364 129-215 R185K): as the sequence (O43364 129-215 R185T) above, with T57K counted along it
Chain of HOXA2 (Homo sapiens, UniProt O43364 129-215, Y150S) (O43364 129-215 Y150S): as the sequence (O43364 129-215 R185T) above, with Y22S, T57R counted along it
Chain of PROP1 (Homo sapiens, UniProt O75360 56-141, R99H) (O75360 56-141 R99H): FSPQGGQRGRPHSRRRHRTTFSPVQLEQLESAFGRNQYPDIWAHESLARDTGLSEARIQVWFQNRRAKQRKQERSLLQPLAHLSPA
Chain of HOXA2 (Homo sapiens, UniProt O43364 129-215) (O43364 129-215): as the sequence (O43364 129-215 R185T) above, with T57R counted along it
Chain of HOXD13 (Homo sapiens, UniProt P35453 263-343, T313A) (P35453 263-343 T313A): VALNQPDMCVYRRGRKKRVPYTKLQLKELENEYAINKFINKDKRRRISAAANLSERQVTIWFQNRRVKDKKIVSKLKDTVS
Chain of PROP1 (Homo sapiens, UniProt O75360 56-141, F88S) (O75360 56-141 F88S): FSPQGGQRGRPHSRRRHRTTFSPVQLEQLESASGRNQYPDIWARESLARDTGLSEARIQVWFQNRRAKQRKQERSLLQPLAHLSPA
Chain of ALX4 (Homo sapiens, UniProt Q9H161 200-286, Q225E) (Q9H161 200-286 Q225E): as the sequence (Q9H161 200-286) above, with Q26E counted along it
Chain of HOXC9 (P31274 178-260 R222W): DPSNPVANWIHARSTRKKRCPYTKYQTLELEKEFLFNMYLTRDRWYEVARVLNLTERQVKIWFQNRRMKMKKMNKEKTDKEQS
Chain of PROP1 (Homo sapiens, UniProt O75360 56-141) (O75360 56-141): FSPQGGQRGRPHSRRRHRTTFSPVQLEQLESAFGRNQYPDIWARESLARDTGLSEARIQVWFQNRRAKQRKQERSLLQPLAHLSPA

In the case of CGTCGCCC, the binding signal in [1] was 8.61 upbm affinity estimate (log intensity, higher = more binding, comparable within an allelic series); in assay [2], 6.4 upbm affinity estimate (log intensity, higher = more binding, comparable within an allelic series); in assay [3], 6.34 upbm affinity estimate (log intensity, higher = more binding, comparable within an allelic series); in assay [4], 8.42 upbm affinity estimate (log intensity, higher = more binding, comparable within an allelic series); in assay [5], 6.57 upbm affinity estimate (log intensity, higher = more binding, comparable within an allelic series).

GAGGGACC: the binding signal is 8.55 upbm affinity estimate (log intensity, higher = more binding, comparable within an allelic series) in assay [1]; 9.48 upbm affinity estimate (log intensity, higher = more binding, comparable within an allelic series) in assay [6]; 9.7 upbm affinity estimate (log intensity, higher = more binding, comparable within an allelic series) in [7]; 9.64 upbm affinity estimate (log intensity, higher = more binding, comparable within an allelic series) in assay [8]; 8.33 upbm affinity estimate (log intensity, higher = more binding, comparable within an allelic series) in assay [4].

For the sequence CAGTGCGG, the binding signal is 8.54 upbm affinity estimate (log intensity, higher = more binding, comparable within an allelic series) in assay [1]; 6.84 upbm affinity estimate (log intensity, higher = more binding, comparable within an allelic series) in [9]; 6.82 upbm affinity estimate (log intensity, higher = more binding, comparable within an allelic series) in [10]; 6.73 upbm affinity estimate (log intensity, higher = more binding, comparable within an allelic series) in [11]; 8.37 upbm affinity estimate (log intensity, higher = more binding, comparable within an allelic series) in assay [4].

For the sequence AGGCAGGC, the binding signal was 8.15 upbm affinity estimate (log intensity, higher = more binding, comparable within an allelic series) in [1]; 9.23 upbm affinity estimate (log intensity, higher = more binding, comparable within an allelic series) in [12]; 9.23 upbm affinity estimate (log intensity, higher = more binding, comparable within an allelic series) in assay [13]; 9.37 upbm affinity estimate (log intensity, higher = more binding, comparable within an allelic series) in [14]; 9.22 upbm affinity estimate (log intensity, higher = more binding, comparable within an allelic series) in [15]; 9.34 upbm affinity estimate (log intensity, higher = more binding, comparable within an allelic series) in [16]. In addition, the binding signal in [17] was 9.36 upbm affinity estimate (log intensity, higher = more binding, comparable within an allelic series); in assay [4] it was 8.3 upbm affinity estimate (log intensity, higher = more binding, comparable within an allelic series).

For the sequence ATCATCTA, the binding signal in [1] was 9.36 upbm affinity estimate (log intensity, higher = more binding, comparable within an allelic series); in assay [4], 8.74 upbm affinity estimate (log intensity, higher = more binding, comparable within an allelic series).

Consider TATAAAAA, for which the binding signal in [1] is 9.87 upbm affinity estimate (log intensity, higher = more binding, comparable within an allelic series); in assay [18], 10.9 upbm affinity estimate (log intensity, higher = more binding, comparable within an allelic series); in [19], 11.8 upbm affinity estimate (log intensity, higher = more binding, comparable within an allelic series); in assay [20], 11.6 upbm affinity estimate (log intensity, higher = more binding, comparable within an allelic series); in assay [21], 11.1 upbm affinity estimate (log intensity, higher = more binding, comparable within an allelic series); in assay [4], 8.84 upbm affinity estimate (log intensity, higher = more binding, comparable within an allelic series).

With GACCCTGC, the binding signal is 8.54 upbm affinity estimate (log intensity, higher = more binding, comparable within an allelic series) in assay [1]; 7.03 upbm affinity estimate (log intensity, higher = more binding, comparable within an allelic series) in [22]; 9.48 upbm affinity estimate (log intensity, higher = more binding, comparable within an allelic series) in assay [6]; 10.3 upbm affinity estimate (log intensity, higher = more binding, comparable within an allelic series) in [23]; 9.31 upbm affinity estimate (log intensity, higher = more binding, comparable within an allelic series) in assay [7]; 9.36 upbm affinity estimate (log intensity, higher = more binding, comparable within an allelic series) in assay [8]. Also, the binding signal in assay [24] is 10.5 upbm affinity estimate (log intensity, higher = more binding, comparable within an allelic series); in assay [4], 8.43 upbm affinity estimate (log intensity, higher = more binding, comparable within an allelic series); in assay [25] it was 6.79 upbm affinity estimate (log intensity, higher = more binding, comparable within an allelic series).

For the sequence GAATATAA, the binding signal is 9.85 upbm affinity estimate (log intensity, higher = more binding, comparable within an allelic series) in assay [1]; 10.8 upbm affinity estimate (log intensity, higher = more binding, comparable within an allelic series) in [26]; 9.99 upbm affinity estimate (log intensity, higher = more binding, comparable within an allelic series) in assay [27]; 8.92 upbm affinity estimate (log intensity, higher = more binding, comparable within an allelic series) in [4].

For CCAAGCCA, the binding signal is 8.43 upbm affinity estimate (log intensity, higher = more binding, comparable within an allelic series) in [1]; 6.51 upbm affinity estimate (log intensity, higher = more binding, comparable within an allelic series) in assay [2]; 6.6 upbm affinity estimate (log intensity, higher = more binding, comparable within an allelic series) in assay [3]; 8.54 upbm affinity estimate (log intensity, higher = more binding, comparable within an allelic series) in assay [4]; 6.46 upbm affinity estimate (log intensity, higher = more binding, comparable within an allelic series) in [5].
